Read-out in assay [1]: NAD(P)H dehydrogenase [quinone] 1 (NQO1), NQO1 (gene 1728)
Nature of the assay: LTEA_HepaRG_NQO1: Life Technologies and Expression Analysis (LTEA) Assay for NAD(P)H dehydrogenase [quinone] 1 (NQO1) using HepaRG (AID 2283526). Conditions: mRNA level, 48 h; actives raise or lower the signal. An outline of the steps: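 Differentiated HepaRG cells, plated 48 h and then switched to serum-free induction medium, were exposed in duplicate for 48 h to 8-point half-log concentrations up to 100 uM in 0.5% DMSO. mRNA measured by qRT-PCR, normalized to ACTB, GAPDH, POLR2A; bidirectional fit versus DMSO.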

Read-out in assay [2]: Nuclear factor erythroid 2-related factor 2 (Homo sapiens) (UniProt Q16236)
Nature of the assay: LTEA_HepaRG_NFE2L2: Life Technologies and Expression Analysis (LTEA) Assay for Nuclear factor erythroid 2-related factor 2 (NFE2L2) Transcription Factor using HepaRG (AID 2283527).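 Further: TaqMan qRT-PCR transcript level normalised to ACTB GAPDH and POLR2A housekeeping genes.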 Conditions: mRNA level, 48 h; actives raise or lower the signal. An outline of the steps: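 Transcript level of NFE2L2 is the read-out, measured by microfluidic TaqMan qRT-PCR and normalized to three housekeeping genes. Human HepaRG cultures received test chemical for 48 h at up to 100 uM in half-log steps. Gain or loss of signal is fitted relative to 0.5% DMSO.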

Read-out in assay [3]: succinate dehydrogenase complex iron sulfur subunit B (SDHB), SDHB (gene 6390)
The experiment in a line: LTEA_HepaRG_SDHB: Life Technologies and Expression Analysis (LTEA) Assay for succinate dehydrogenase complex iron sulfur subunit B (SDHB) using HepaRG (AID 2283528). The settings on record: mRNA level, 48 h; actives raise or lower the signal. The method, boiled down: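 HepaRG, 48 h exposure, 8-pt half-log series from 100 uM in 0.5% DMSO, duplicates. Readout: SDHB mRNA by Fluidigm qRT-PCR vs housekeeping genes; bidirectional fit relative to DMSO.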

Read-out in assay [4]: Signal transducer and activator of transcription 3 (Homo sapiens) (UniProt P40763)
The experiment in a line: LTEA_HepaRG_STAT3: Life Technologies and Expression Analysis (LTEA) Assay for Signal transducer and activator of transcription (STAT3) using HepaRG (AID 2283529). The settings on record: mRNA level, 48 h; actives raise or lower the signal. The method, boiled down: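 Read-out is STAT3 mRNA level by qRT-PCR, normalized to three housekeeping genes, in human HepaRG liver cells treated for 48 h. Concentrations ran from 100 uM downward in half-log steps; curves were fitted for gain or loss relative to 0.5% DMSO.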

Read-out in assay [5]: solute carrier (SLCO1B1), SLCO1B1 (gene 10599)
The experiment in a line: LTEA_HepaRG_SLCO1B1: Life Technologies and Expression Analysis (LTEA) Assay for solute carrier (SLCO1B1) using HepaRG (AID 2283530). The settings on record: mRNA level, 48 h; actives raise or lower the signal. An outline of the steps:
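Human HepaRG cultures treated for 48 h with an eight-concentration half-log series topping at 100 uM; SLCO1B1 measured by qRT-PCR and fitted bidirectionally relative to DMSO.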

Read-out in assay [6]: sulfotransferase 2A1 (SULT2A1), SULT2A1 (gene 6822)
Nature of the assay: LTEA_HepaRG_SULT2A1: Life Technologies and Expression Analysis (LTEA) Assay for sulfotransferase 2A1 (SULT2A1) using HepaRG (AID 2283531). The settings on record: mRNA level, 48 h; actives raise or lower the signal. The method, boiled down:
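Gene-expression endpoint in a human liver cell line: SULT2A1 mRNA change after 48 h chemical treatment, curves fitted in both directions relative to 0.5% DMSO vehicle. Concentrations spanned eight half-log steps from 100 uM.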

Read-out in assay [7]: Transforming Growth Factor (TGFA), TGFA (gene 7039)
The experiment in a line: LTEA_HepaRG_TGFA: Life Technologies and Expression Analysis (LTEA) Assay for Transforming Growth Factor (TGFA) using HepaRG (AID 2283532). The settings on record: mRNA level, 48 h; actives raise or lower the signal. An outline of the steps:
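HepaRG (human liver line), 48 h exposure, 8 conc. half-log down from 100 uM, 0.5% DMSO vehicle, duplicates; serum-free induction medium. TGFA mRNA by TaqMan qRT-PCR, ACTB/GAPDH/POLR2A normalization; gain/loss fit vs DMSO.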

Read-out in assay [8]: Transforming Growth Factor (TGFB1), TGFB1 (gene 7040)
Nature of the assay: LTEA_HepaRG_TGFB1: Life Technologies and Expression Analysis (LTEA) Assay for Transforming Growth Factor (TGFB1) Transporter using HepaRG (AID 2283533). The settings on record: mRNA level, 48 h; actives raise or lower the signal. An outline of the steps: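 Eight-point concentration-response (max 100 uM, half-log) in HepaRG under serum-free induction conditions, 48 h. TGFB1 mRNA by qRT-PCR, housekeeping-normalized.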

Read-out in assay [9]: TIMP1, TIMP1 (gene 7076)
The experiment in a line: LTEA_HepaRG_TIMP1: Life Technologies and Expression Analysis (LTEA) Assay for TIMP1 using HepaRG (AID 2283534). The settings on record: mRNA level, 48 h; actives raise or lower the signal. The method, boiled down:
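TIMP1 induction or repression in HepaRG cells after 48 h chemical exposure (eight concentrations, highest 100 uM), assessed by normalized qRT-PCR with bidirectional fitting to DMSO controls.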

Read-out in assay [10]: Tumor necrosis factor receptor 1 (TNFRSF1A), TNFRSF1A (gene 7132)
Nature of the assay: LTEA_HepaRG_TNFRSF1A: Life Technologies and Expression Analysis (LTEA) Assay for Tumor necrosis factor receptor 1 (TNFRSF1A) using HepaRG (AID 2283535). Conditions: mRNA level, 48 h; actives raise or lower the signal. The method, boiled down:
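Assay uses 48 h chemical treatment of differentiated HepaRG monolayers, tested in duplicate at eight concentrations from 100 uM downward in 0.5% DMSO. mRNA is normalized to ACTB, GAPDH and POLR2A, with induction or suppression fitted relative to vehicle.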

Read-out in assay [11]: Thyroid Hormone Responsive (THRSP), THRSP (gene 7069)
Nature of the assay: LTEA_HepaRG_THRSP: Life Technologies and Expression Analysis (LTEA) Assay for Thyroid Hormone Responsive (THRSP) using HepaRG (AID 2283536). The settings on record: mRNA level, 48 h; actives raise or lower the signal. The method, boiled down:
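mRNA induction or loss relative to 0.5% DMSO vehicle was fitted bidirectionally across an eight-point curve whose highest exposure was 100 uM. Human HepaRG liver cells received chemicals in duplicate over 48 h before RNA extraction.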

Read-out in assay [12]: Cellular tumor antigen p53 (Homo sapiens) (UniProt P04637)
Nature of the assay: LTEA_HepaRG_TP53: Life Technologies and Expression Analysis (LTEA) Assay for Tumor Protein P53 (TP53) using HepaRG (AID 2283537). Conditions: mRNA level, 48 h; actives raise or lower the signal. An outline of the steps: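 HepaRG, 48 h exposure, top 100 uM, half-log 8-point, 0.5% DMSO vehicle, duplicates. Read: TP53 mRNA by TaqMan qRT-PCR, normalised to ACTB/GAPDH/POLR2A; bidirectional fit vs DMSO.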

Read-out in assay [13]: UDP glucuronosyltransferase (UGT1A1), UGT1A1 (gene 54658)
Nature of the assay: LTEA_HepaRG_UGT1A1: Life Technologies and Expression Analysis (LTEA) Assay for UDP glucuronosyltransferase (UGT1A1) using HepaRG (AID 2283538). The settings on record: mRNA level, 48 h; actives raise or lower the signal. An outline of the steps: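 Differentiated human HepaRG cells in serum-free induction medium were exposed in duplicate for 48 h to eight half-log concentrations up to 100 uM in 0.5% DMSO. UGT1A1 mRNA was quantified by TaqMan qRT-PCR, normalized to ACTB, GAPDH and POLR2A, and fitted bidirectionally against DMSO.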

Read-out in assay [14]: UDP glucuronosyltransferase (UGT1A6), UGT1A6 (gene 54578)
The experiment in a line: LTEA_HepaRG_UGT1A6: Life Technologies and Expression Analysis (LTEA) Assay for UDP glucuronosyltransferase (UGT1A6) using HepaRG (AID 2283539). Conditions: mRNA level, 48 h; actives raise or lower the signal. The method, boiled down:
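Measures mRNA change in HepaRG hepatic cells exposed 48 h to chemicals (eight-point, maximum 100 uM, 0.5% DMSO vehicle) in serum-free induction medium. Expression normalized to endogenous controls; DMSO served as negative control and baseline.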

Read-out in assay [15]: X-box binding protein 1 (XBP1), XBP1 (gene 7494)
The experiment in a line: LTEA_HepaRG_XBP1: Life Technologies and Expression Analysis (LTEA) Assay for X-box binding protein 1 (XBP1) using HepaRG (AID 2283540). The settings on record: mRNA level, 48 h; actives raise or lower the signal. The method, boiled down: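 Eight concentrations (half-log, highest 100 uM, 0.5% DMSO) tested in duplicate on HepaRG cells over 48 h in serum-free induction medium; qRT-PCR of XBP1 normalised to ACTB, GAPDH, POLR2A.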

A short description of assay [16]: LTEA_HepaRG_LDH_cytotoxicity: Cytotoxicity Assessment in the Life Technologies and Expression Analysis (LTEA) Assay (AID 2283563; active means hit-call score of the fitted dose curve at least 0.9, where 1 is the maximum). The method, boiled down: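 Spent-medium LDH after 48 h chemical exposure of HepaRG cells in serum-free induction medium; eight concentrations, half-log dilutions from 100 uM, duplicate wells, fitted upward relative to 0.5% DMSO.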
Assay [17] can be described thus: TOX21_p53_BLA_p2_viability: Viability Assessment in the Tox21 HCT-116 p53 Agonism Beta-lactamase Assay, Phase 2 (AID 2283591; active means hit-call score of the fitted dose curve at least 0.9, where 1 is the maximum;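 further: compound exposure lasted 16 h at 37 °C; actives lower the ATP signal meaning cytotoxicity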). The method, boiled down:
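Cytotoxicity readout: CellTiter-Glo ATP luminescence, 30 min at room temperature, after the beta-lactamase read. Cells were HCT116 exposed 16 h at 37C to compounds pin-transferred at 217-fold dilution from DMSO stocks.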

The nature of assay [18]: ATG_XTT_Cytotoxicity: Cytotoxicity Assessment in the Attagene TRANS-FACTORIAL HepG2 Assay (AID 2283584; active means hit-call score of the fitted dose curve at least 0.9, where 1 is the maximum). The method, boiled down: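 24 h chemical exposure of reporter-transfected HepG2; XTT signal loss vs DMSO indicates cytotoxicity.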
Assay [19] has as its target Cellular tumor antigen p53 (Homo sapiens) (UniProt P04637). The experiment in a line: TOX21_p53_BLA_p2_ratio: Tox21 HCT-116 p53 Agonism Beta-lactamase Assay, Ratio, Phase 2 (AID 2283592; active means hit-call score of the fitted dose curve at least 0.9, where 1 is the maximum). An outline of the steps: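 Human colon HCT116 cells with an inducible p53 beta-lactamase reporter are exposed to test chemicals for 16 h at 37C. Reporter induction is read as the 460/530 nm emission ratio after CCF4-AM loading, normalized to DMSO.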

Results filed as inconclusive are left out. Calls of active or inactive are those of the source. How the source made its calls, unless noted: active means hit-call score of the fitted dose curve at least 0.9, where 1 is the maximum; inactive means score below 0.9.

Chain of Cellular tumor antigen p53 (Homo sapiens) (P04637 whole entry, looked up): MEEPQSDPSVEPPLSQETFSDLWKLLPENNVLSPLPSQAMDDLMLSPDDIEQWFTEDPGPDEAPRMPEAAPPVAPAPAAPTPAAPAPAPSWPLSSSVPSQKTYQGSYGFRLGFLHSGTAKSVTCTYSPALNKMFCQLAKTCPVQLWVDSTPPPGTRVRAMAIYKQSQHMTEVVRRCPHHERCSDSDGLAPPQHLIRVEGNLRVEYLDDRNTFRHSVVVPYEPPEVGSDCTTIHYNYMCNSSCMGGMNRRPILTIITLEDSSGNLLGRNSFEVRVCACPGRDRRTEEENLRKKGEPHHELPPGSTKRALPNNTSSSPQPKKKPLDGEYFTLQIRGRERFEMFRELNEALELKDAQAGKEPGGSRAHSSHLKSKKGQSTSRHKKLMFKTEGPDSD
Chain of Signal transducer and activator of transcription 3 (Homo sapiens) (P40763 whole entry, looked up): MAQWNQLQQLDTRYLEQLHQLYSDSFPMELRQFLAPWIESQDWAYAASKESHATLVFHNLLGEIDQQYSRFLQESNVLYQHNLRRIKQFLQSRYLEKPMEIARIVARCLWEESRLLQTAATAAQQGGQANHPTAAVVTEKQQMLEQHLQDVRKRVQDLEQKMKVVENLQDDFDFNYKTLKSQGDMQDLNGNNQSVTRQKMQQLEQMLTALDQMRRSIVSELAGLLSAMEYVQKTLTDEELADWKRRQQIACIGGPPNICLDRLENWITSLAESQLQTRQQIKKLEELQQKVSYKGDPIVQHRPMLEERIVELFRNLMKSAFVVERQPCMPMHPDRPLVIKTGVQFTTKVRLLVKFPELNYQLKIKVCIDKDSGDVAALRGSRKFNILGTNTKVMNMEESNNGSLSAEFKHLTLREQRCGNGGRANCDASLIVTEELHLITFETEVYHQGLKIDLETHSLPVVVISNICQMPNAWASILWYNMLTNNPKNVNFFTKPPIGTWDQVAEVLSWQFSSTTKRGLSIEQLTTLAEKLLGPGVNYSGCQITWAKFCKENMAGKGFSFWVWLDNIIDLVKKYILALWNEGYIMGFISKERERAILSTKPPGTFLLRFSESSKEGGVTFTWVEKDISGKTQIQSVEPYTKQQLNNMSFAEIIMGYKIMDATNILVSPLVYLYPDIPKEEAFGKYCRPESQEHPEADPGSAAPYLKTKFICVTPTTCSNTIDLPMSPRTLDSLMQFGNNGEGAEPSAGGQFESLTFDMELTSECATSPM
Chain of Nuclear factor erythroid 2-related factor 2 (Homo sapiens) (Q16236 whole entry, looked up): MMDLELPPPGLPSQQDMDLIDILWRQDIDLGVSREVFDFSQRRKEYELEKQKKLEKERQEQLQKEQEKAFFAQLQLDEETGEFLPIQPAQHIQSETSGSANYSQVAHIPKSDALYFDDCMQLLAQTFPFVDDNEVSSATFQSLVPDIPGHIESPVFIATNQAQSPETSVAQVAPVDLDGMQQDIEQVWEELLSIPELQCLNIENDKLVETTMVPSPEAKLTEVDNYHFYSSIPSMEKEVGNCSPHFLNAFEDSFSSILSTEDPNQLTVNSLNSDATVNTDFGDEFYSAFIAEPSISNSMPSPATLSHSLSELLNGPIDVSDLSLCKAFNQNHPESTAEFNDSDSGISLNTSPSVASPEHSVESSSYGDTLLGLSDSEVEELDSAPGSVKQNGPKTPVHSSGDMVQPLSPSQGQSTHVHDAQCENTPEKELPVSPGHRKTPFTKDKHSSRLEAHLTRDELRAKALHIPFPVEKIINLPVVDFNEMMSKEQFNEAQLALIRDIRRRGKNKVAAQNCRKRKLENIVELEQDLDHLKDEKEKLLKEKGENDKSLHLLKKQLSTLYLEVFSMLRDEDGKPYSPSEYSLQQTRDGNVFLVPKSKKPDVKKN

`ClC1=C(Cl)[C@]2(Cl)[C@@H]3[C@H]4C[C@H]([C@@H]5O[C@H]45)[C@@H]3[C@@]1(Cl)C2(Cl)Cl`: the molecule was called inactive in assay [1], in [2], in assay [3], in assay [4], in assay [6] and in [7]. Also, the call in [8], in assay [9], in assay [10], in assay [12], in assay [14] and in assay [15] was inactive. Also, the call in [16] and in assay [17] was inactive. In addition, the AC50 in assay [5] was 13.8 µM (active); in [11], 93 µM (active); in assay [13], 2.04 µM (active).
On to `CC1=C2C[C@H]3[C@@H](CC=C4C[C@@H](O)CC[C@@]43C)[C@@H]2CC[C@]12O[C@@H]1C[C@H](C)CN[C@H]1[C@H]2C`, for which the call in assay [1], in [2], in assay [3], in assay [4], in [5] and in assay [6] was inactive. Also, the call in [7], in assay [8], in assay [9], in assay [10], in [11] and in [12] was inactive. In addition, the outcome in assay [13], in assay [14], in assay [16], in assay [18] and in [17] was inactive. Moreover, the AC50 in assay [15] is 25 µM (active).
`Cc1ccccc1CO[C@@H]1C[C@@]2(C(C)C)CC[C@]1(C)O2`: the call in assay [1], in assay [2], in assay [3], in [4], in [5] and in assay [6] was inactive. The call in assay [7], in assay [8], in assay [9], in assay [10], in assay [14] and in assay [15] was inactive. The molecule was classed as inactive in assay [16]. The AC50 in [11] was 71.7 µM (active); in [13], 14.9 µM (active).
Take `O=C(NC(=O)c1c(F)cccc1F)Nc1cc(Cl)c(OC(F)(F)C(F)F)c(Cl)c1`: the molecule was classed as inactive in [1], in assay [2], in assay [3], in [5], in assay [6] and in assay [7]. The molecule was classed as inactive in assay [8], in assay [9], in assay [10], in assay [12], in assay [13] and in assay [14]. For the same molecule, the molecule was classed as inactive in assay [15], in [16], in [18], in [17] and in assay [19]. For the same molecule, the concentration at half-maximal activity (AC50) in assay [4] and in assay [11] was 9.92 µM (active) in each case.

The term AC50 denotes the concentration giving half of the maximal activity seen.

Values taken from PubChem BioAssay (EPA / NIEHS).
